# Experimental data taken from PubChem BioAssay (NCI).
# About 83,000 compounds went through this panel and 20% of them were active in at least one assay; those are over-represented in the sample as a whole.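 Cell lines were cultured in 96-well plates, exposed to a single compound concentration, and assessed for percent growth 48 hours later.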 Values without a mark were called inactive. The source made the active and inactive calls. The calls were made as follows: active = growth percent below 10; inactive = the rest.
# Columns and labels:
# Assay in all cases: NCI-60 one-dose screen, 48 h (100 = growth as untreated, 0 = no growth, -100 = all killed)
# Details in all cases: 10 µM unless noted
# NCI-H23 lung = tested on: NCI-H23 lung
# NCI-H226 lung = tested on: NCI-H226 lung
# NCI-H322M lung = tested on: NCI-H322M lung
# HOP-62 NSCLC = tested on: HOP-62 NSCLC
# NCI-H460 lung = tested on: NCI-H460 lung
# HOP-92 NSCLC = tested on: HOP-92 NSCLC
# NCI-H522 lung = tested on: NCI-H522 lung
# A549/ATCC NSCLC = tested on: A549/ATCC NSCLC
# 786-0 renal = tested on: 786-0 renal
# COLO 205 colon = tested on: COLO 205 colon
# DU-145 prostate = tested on: DU-145 prostate
# K-562 leukemia = tested on: K-562 leukemia
# MALME-3M melanoma = tested on: MALME-3M melanoma
# MDA-MB-231 breast = tested on: MDA-MB-231 breast
# RXF 393 renal = tested on: RXF 393 renal
# SF-268 CNS = tested on: SF-268 CNS
# SF-295 CNS = tested on: SF-295 CNS
# SF-539 CNS = tested on: SF-539 CNS
# UACC-257 melanoma = tested on: UACC-257 melanoma
# M14 melanoma = tested on: M14 melanoma
SMILES,growth (NCI-H23 lung) [%],growth (NCI-H226 lung) [%],growth (NCI-H322M lung) [%],growth (HOP-62 NSCLC),growth (NCI-H460 lung),growth (HOP-92 NSCLC),growth (NCI-H522 lung) [%],growth (A549/ATCC NSCLC) [%],growth (786-0 renal),growth (COLO 205 colon),growth (DU-145 prostate),growth (K-562 leukemia),growth (MALME-3M melanoma) [%],growth (MDA-MB-231 breast),growth (RXF 393 renal),growth (SF-268 CNS) [%],growth (SF-295 CNS),growth (SF-539 CNS),growth (UACC-257 melanoma) [%],growth (M14 melanoma)
C/C(=C(/c1ccccc1)c1ccc(N2C(=O)c3cccc4c(N5CCN(C)CC5)ccc(c34)C2=O)cc1)c1ccccc1,59.7,69.6,99.9,86.1%,83.3%,67.4%,81.5,71.1,87.6%,81.1%,82.8%,9.2% (active),81.4,94.5%,74.8%,96.2,83.3%,72.3%,79.8,85.6%
CCOc1ccc2nc(SCc3nc4n(n3)S(=O)(=O)c3ccccc3N4C)sc2c1,13.2,32,38.6,-42.9% (active),38.2%,-14% (active),22.6,24,-33.3% (active),23.3%,25.3%,34.8%,10.1,10.5%,7.23% (active),25.9,6.74% (active),8.46% (active),24.4,5.88% (active)
CNCCCNc1nc2ccccc2c2c(=O)c3cc(F)ccc3sc12,70.1,81.7,55.9,47.9%,-52.9% (active),28.9%,24.8,37.9,61.5%,-47.8% (active),2.57% (active),-38.7% (active),84.2,-53.7% (active),45.6%,51.5,81.5%,1.04% (active),91.6,-53.2% (active)
Nc1nc(Cl)cc(=O)n1Cc1ccccc1,88.1,87.6,89.6,97.8%,105%,88.3%,86.7,94.6,101%,114%,98.9%,106%,93.2,92%,101%,103,95.5%,96.2%,93.1,93.3%
COc1nc2ccccc2cc1-c1nc2c(cnn2-c2ccccc2)c(=O)[nH]1,46.2,73.3,82.1,44.2%,24.4%,64.6%,21.6,50.2,61.9%,32.6%,61%,16.7%,75.6,58.3%,67.1%,53.6,43.8%,28.9%,55.5,23.9%
CC1CN(C2CCCCC2)C(=S)N(c2ccccc2)C1=O (stereo not given),100,115,107,93.7%,107%,92.8%,116,102,92.2%,127%,115%,117%,119,115%,123%,102,103%,103%,109,108%
CCc1cccc2c1S/C(=C/c1ccc(Cl)cc1)C2=O,79.6,87.2,85.4,80.9%,102%,83.5%,91.7,97.4,100%,108%,107%,80.1%,87.5,87.6%,105%,93,96.7%,89.1%,105,99.1%
